# Assay results reported in PubChem BioAssay (Tox21).
# “And” between values parts separate entries of the source, which are not always exact repeats. Equal entries are not always repeated. Records with an inconclusive call do not appear. A call without a number means that no potency is given here. More than one record can exist for a structure, and the calls need not agree. The source made the active and inactive calls. Unless noted, calls come from the whole dose curve; as a rule, active = well fitted curve in the direction sought with a large enough effect in the repeat runs; inconclusive = weak or mixed curves; inactive = no such curve, though single readings can be large; an effect the other way counts as inactive or inconclusive.
# Legend:
# [1] = qHTS assay to identify small molecule antagonists of the thyroid receptor (TR) signaling pathway - cell viability counter screen (AID 743064); note: nearly all actives have a fitted effect of over 50% in size; note: potency is the fitted concentration of half-maximal effect
# Outline: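 Counter screen for cytotoxicity: compound plus T3 (1 nM final) on GH3.TRE-Luc cells, 23.5 h at 37 °C, then fluorescence viability readout with CellTiter-Fluor.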
# [2] = qHTS assay to identify small molecule antagonists of the thyroid receptor (TR) signaling pathway (AID 743065); note: nearly all actives have a fitted effect of over 55% in size; note: potency is the fitted concentration of half-maximal effect
# Outline: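 Antagonism measured as loss of luciferase signal in GH3 cells stably carrying a TRE-luciferase reporter, co-treated with compound and T3 (1 nM final) for 23.5 h at 37 C. Viability was read in the same well by CellTiter-Fluor.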
# [3] = tested on: thyroid hormone receptor (rat, GH3 cells); test: qHTS assay to identify small molecule agonists of the thyroid receptor (TR) signaling pathway (AID 743066; calls by dose curve)
# [4] = qHTS assay to identify small molecule antagonists of the estrogen receptor alpha (ER-alpha) signaling pathway - cell viability counter screen (AID 743074; calls by dose curve; note: nearly all actives have a fitted effect of over 45% in size)
# [5] = qHTS assay to identify small molecule antagonists of the estrogen receptor alpha (ER-alpha) signaling pathway using the BG1 cell line - cell viability counter screen (AID 743081);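 note: compound given together with 17beta-estradiol as the ER stimulus; series mostly up to about 70 µM; nearly all actives have a fitted effect of over 45% in size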
# [6] = qHTS assay to identify small molecule that activate the aryl hydrocarbon receptor (AhR) signaling pathway - cell viability counter screen (AID 743086);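 note: HepG2 liver cells carrying the AhR DRE luciferase reporter; series mostly up to about 70 µM; nearly all actives have a fitted effect of over 45% in size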
# Outline: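 Cytotoxicity counter screen: CellTiter-Fluor signal (30 min, 37 C) in 4000 HepG2 cells/well carrying the DRE-luciferase reporter, following 24 h compound exposure at 37 C.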
# [7] = qHTS assay to identify small molecule antagonists of the peroxisome proliferator-activated receptor gamma (PPARg) signaling pathway - cell viability counter screen (AID 743194); note: nearly all actives have a fitted effect of over 55% in size
# Outline: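 Viability was measured as CellTiter-Glo luminescence in GeneBLAzer PPARg UAS-bla HEK293H cells. These cells had been exposed 17 h at 37 C to compounds together with rosiglitazone at 50 nM final, with the beta-lactamase readout taken in the same wells.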
# [8] = qHTS assay for small molecule agonists of the antioxidant response element (ARE) signaling pathway (AID 743202; active = well fitted activation curve with a large enough effect in the signal ratio in the repeat runs, not every such curve was filed as active; the % refers to the signal ratio; note: potency is the fitted concentration of half-maximal effect)
# Outline: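 Beta-lactamase reporter activity, read as fluorescence intensity, reflects ARE/Nrf2 pathway induction in HepG2 cells after 16 h compound exposure at 37 C; substrate loading was 2 h at room temperature.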
# [9] = qHTS assay for small molecule agonists of the antioxidant response element (ARE) signaling pathway - cell viability counter screen (AID 743203; calls by dose curve; note: nearly all actives have a fitted effect of over 55% in size)
# Outline: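 Parallel cytotoxicity read-out for the ARE-bla screen: HepG2 reporter cells, 16 hrs with compounds, then CellTiter-Glo luminescence.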
# [10] = qHTS assay for small molecule activators of the heat shock response signaling pathway - cell viability counter screen (AID 743209); note: nearly all actives have a fitted effect of over 50% in size
# Outline: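 To flag cytotoxic compounds, HSE-bla HeLa cells plated at 1500 cells/well were dosed for 5 h at 37 C, followed by the reporter FRET read and then CellTiter-Glo, with luminescence recorded 30 min after reagent addition.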
# [11] = qHTS assay for small molecule activators of the heat shock response signaling pathway (AID 743210; active = well fitted activation curve with a large enough effect in the signal ratio in the repeat runs, with a control signal flat, not every such curve was filed as active; the % refers to the signal ratio;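 note: HeLa cells with beta-lactamase reporter driven by heat shock elements; series mostly up to about 63 µM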)
# Outline: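 Fluorescence from a cleaved B/G FRET substrate (2.5 h, room temp) reports HSE-driven beta-lactamase in HeLa cells treated 5 h at 37 C with DMSO-dissolved compounds.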
# [12] = target: Estrogen receptor (Homo sapiens) (UniProt P03372); test: qHTS assay to identify small molecule antagonists of the estrogen receptor alpha (ER-alpha) signaling pathway (AID 743069; active = well fitted curve in the direction sought with a large enough effect in the signal ratio in the repeat runs, not every such curve was filed as active; the % refers to the signal ratio)
# Chain of Estrogen receptor (Homo sapiens) (P03372 whole entry, looked up): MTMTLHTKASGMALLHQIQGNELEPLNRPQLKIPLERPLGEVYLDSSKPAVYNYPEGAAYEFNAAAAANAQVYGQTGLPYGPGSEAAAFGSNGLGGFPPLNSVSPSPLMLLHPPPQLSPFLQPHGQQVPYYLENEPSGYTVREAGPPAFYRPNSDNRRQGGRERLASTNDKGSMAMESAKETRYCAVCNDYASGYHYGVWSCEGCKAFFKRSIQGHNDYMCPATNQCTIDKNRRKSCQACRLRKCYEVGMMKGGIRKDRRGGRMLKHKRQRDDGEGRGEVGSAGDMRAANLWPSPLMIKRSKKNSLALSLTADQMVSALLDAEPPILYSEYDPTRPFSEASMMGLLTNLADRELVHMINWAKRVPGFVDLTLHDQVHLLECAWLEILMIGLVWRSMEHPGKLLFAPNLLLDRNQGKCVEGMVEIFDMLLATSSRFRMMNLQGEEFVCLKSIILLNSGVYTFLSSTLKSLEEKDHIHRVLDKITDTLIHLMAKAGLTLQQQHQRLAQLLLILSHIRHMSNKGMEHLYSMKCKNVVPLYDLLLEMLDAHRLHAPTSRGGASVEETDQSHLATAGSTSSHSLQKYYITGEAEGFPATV
# Outline: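 Fluorescence intensity from a beta-lactamase FRET substrate served as the read-out. Cells: HEK293 with stably integrated ER-alpha-UAS-bla reporter. Agonist 17beta-estradiol was co-added with compounds; incubation 18 hr at 37C, substrate 2 hr at room temperature.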
# [13] = target: Estrogen receptor (Homo sapiens) (UniProt P03372); test: qHTS assay to identify small molecule agonists of the estrogen receptor alpha (ER-alpha) signaling pathway (AID 743075; calls by dose curve)
# [14] = target: Estrogen receptor (Homo sapiens) (UniProt P03372); test: qHTS assay to identify small molecule agonists of the estrogen receptor alpha (ER-alpha) signaling pathway using the BG1 cell line (AID 743079); note: nearly all actives have a fitted effect of over 20% in size; note: potency is the fitted concentration of half-maximal effect
# [15] = qHTS assay to identify small molecule antagonists of the estrogen receptor alpha (ER-alpha) signaling pathway using the BG1 cell line (AID 743080; calls by dose curve;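 note: BG1 cells stimulated with 17beta-estradiol alongside compound; series mostly up to about 70 µM; nearly all actives have a fitted effect of over 25% in size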)
# Outline: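 Luminescence from a 4×ERE-luciferase reporter in BG1-Luc-4E2 cells served as read-out. Cells, pre-cultured 5 days in stripped-serum phenol-red-free medium, were exposed to compound with 17beta-estradiol co-stimulation for 21.5 h at 37 C.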
# [16] = target: Aromatase (Homo sapiens) (UniProt P11511); test: qHTS assay to identify aromatase inhibitors (AID 743083); note: series mostly up to about 70 µM; nearly all actives have a fitted effect of over 55% in size
# Chain of Aromatase (Homo sapiens) (P11511 whole entry, looked up): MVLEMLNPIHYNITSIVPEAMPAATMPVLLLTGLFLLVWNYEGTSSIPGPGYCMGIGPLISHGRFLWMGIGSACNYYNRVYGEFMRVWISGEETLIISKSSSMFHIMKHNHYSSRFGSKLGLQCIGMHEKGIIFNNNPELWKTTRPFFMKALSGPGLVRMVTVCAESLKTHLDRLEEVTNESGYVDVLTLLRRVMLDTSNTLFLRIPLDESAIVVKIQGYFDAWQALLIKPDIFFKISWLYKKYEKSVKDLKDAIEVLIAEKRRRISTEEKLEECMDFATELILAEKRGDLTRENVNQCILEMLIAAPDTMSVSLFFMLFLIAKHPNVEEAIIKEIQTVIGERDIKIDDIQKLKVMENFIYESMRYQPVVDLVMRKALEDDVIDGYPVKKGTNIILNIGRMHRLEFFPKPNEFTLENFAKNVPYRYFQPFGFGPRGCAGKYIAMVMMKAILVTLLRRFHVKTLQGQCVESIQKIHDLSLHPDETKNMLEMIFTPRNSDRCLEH
# [17] = qHTS assay to identify aromatase inhibitors - cell viability counter screen (AID 743084)
# [18] = target: Aryl hydrocarbon receptor (Homo sapiens) (UniProt P35869); test: qHTS assay to identify small molecule that activate the aryl hydrocarbon receptor (AhR) signaling pathway (AID 743085); note: nearly all actives have a fitted effect of over 15% in size; note: potency is the fitted concentration of half-maximal effect;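 for activation: HG2L7.5c1 human HepG2 liver cells with stably integrated DRE-driven firefly reporter; series mostly up to about 70 µM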
# Chain of Aryl hydrocarbon receptor (Homo sapiens) (P35869 whole entry, looked up): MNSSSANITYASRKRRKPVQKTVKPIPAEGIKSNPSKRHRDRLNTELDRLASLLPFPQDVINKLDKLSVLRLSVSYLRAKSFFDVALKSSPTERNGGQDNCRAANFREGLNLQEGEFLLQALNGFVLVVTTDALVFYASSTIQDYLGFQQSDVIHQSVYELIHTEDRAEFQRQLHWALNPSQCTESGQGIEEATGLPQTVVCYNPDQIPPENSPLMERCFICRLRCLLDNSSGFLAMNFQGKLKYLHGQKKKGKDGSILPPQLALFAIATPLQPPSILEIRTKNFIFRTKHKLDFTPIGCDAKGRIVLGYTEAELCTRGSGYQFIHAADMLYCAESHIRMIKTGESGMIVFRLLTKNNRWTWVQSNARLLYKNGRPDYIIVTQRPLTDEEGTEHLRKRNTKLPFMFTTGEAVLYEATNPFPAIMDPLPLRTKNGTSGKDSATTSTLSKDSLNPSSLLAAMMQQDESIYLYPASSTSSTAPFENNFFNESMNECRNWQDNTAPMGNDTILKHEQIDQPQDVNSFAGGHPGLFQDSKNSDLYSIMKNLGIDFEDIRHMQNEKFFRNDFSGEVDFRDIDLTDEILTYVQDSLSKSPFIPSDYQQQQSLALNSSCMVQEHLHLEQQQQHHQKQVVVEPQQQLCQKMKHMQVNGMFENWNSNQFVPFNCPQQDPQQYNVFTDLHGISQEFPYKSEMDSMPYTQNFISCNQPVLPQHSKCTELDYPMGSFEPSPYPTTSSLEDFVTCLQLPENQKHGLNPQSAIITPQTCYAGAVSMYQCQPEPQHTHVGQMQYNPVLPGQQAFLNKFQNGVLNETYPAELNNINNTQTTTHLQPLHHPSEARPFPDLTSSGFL
# Outline: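 Measured in HG2L7.5c1 cells: CellTiter-Fluor signal (30 min incubation, 37C) for viability, then luciferase luminescence (30 min, room temperature). Compound contact time was 24 h at 37C, following a 5 h pre-incubation.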
# [19] = target: Peroxisome proliferator-activated receptor gamma (Homo sapiens) (UniProt P37231); test: qHTS assay to identify small molecule agonists of the peroxisome proliferator-activated receptor gamma (PPARg) signaling pathway (AID 743094; active = well fitted activation curve with a large enough effect in the signal ratio in the repeat runs, not every such curve was filed as active; the % refers to the signal ratio)
# Chain of Peroxisome proliferator-activated receptor gamma (Homo sapiens) (P37231 whole entry, looked up): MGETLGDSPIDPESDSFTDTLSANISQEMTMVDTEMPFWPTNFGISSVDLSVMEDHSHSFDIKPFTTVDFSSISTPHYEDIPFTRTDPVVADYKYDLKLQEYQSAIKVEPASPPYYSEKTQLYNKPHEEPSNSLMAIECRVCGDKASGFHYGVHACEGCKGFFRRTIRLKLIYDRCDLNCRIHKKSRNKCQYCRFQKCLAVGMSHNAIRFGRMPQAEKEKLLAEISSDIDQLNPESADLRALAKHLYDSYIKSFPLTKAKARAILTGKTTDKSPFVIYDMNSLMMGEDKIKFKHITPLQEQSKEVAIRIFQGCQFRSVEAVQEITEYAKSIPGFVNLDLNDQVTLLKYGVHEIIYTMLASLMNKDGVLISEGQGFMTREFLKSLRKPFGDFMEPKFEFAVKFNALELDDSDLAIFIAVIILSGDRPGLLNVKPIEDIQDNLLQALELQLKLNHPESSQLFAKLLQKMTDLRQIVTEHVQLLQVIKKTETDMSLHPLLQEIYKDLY
# Outline: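 Fluorescence-based beta-lactamase readout in HEK293H PPARg UAS-bla cells after 17 h compound exposure (37C) and 1 h B/G FRET substrate incubation at room temperature.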
# [20] = target: Peroxisome proliferator-activated receptor gamma (Homo sapiens) (UniProt P37231); test: qHTS assay to identify small molecule antagonists of the peroxisome proliferator-activated receptor gamma (PPARg) signaling pathway (AID 743191; calls by dose curve; note: series mostly up to about 63 µM; nearly all actives have a fitted effect of over 30% in size)
# Outline: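 Beta-lactamase reporter under UAS control in HEK293H PPARg-bla cells; compound treatment 17 h at 37C. Read-out: fluorescence intensity after 1 h room-temperature incubation with LiveBLAzer B/G FRET substrate.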
SMILES,Potency [1],Potency [2],Potency [3],Potency [4],Potency [5],Potency [6],Potency [7],Potency [8],Potency [9],Potency [10],Potency [11],Potency [12],Potency [13],Potency [14],Potency [15],Potency [16],Potency [17],Potency [18],Potency [19],Potency [20]
OC[C@H]1O[C@@H]2O[C@H]3[C@H](O)[C@@H](O)[C@@H](O[C@H]4[C@H](O)[C@@H](O)[C@@H](O[C@H]5[C@H](O)[C@@H](O)[C@@H](O[C@H]6[C@H](O)[C@@H](O)[C@@H](O[C@H]7[C@H](O)[C@@H](O)[C@@H](O[C@H]8[C@H](O)[C@@H](O)[C@@H](O[C@H]1[C@H](O)[C@H]2O)O[C@@H]8CO)O[C@@H]7CO)O[C@@H]6CO)O[C@@H]5CO)O[C@@H]4CO)O[C@@H]3CO,inactive,inactive,inactive,inactive,inactive,inactive,inactive,inactive,inactive,inactive,inactive,–,–,–,–,–,–,–,–,–
C=C(C)C(=O)OCCOC(=O)C(=C)C,inactive,–,inactive,inactive,inactive,–,inactive,inactive,inactive,inactive,inactive,inactive,inactive,inactive,inactive,inactive,inactive,inactive,inactive,inactive
c1ccc2c(c1)Oc1ccccc1S2,inactive,–,inactive,inactive,inactive,inactive,–,inactive,inactive,inactive,inactive,inactive,inactive,inactive and 61.1 µM (active),inactive,inactive,inactive,–,–,–
CCC(C)c1ccccc1O (centres undefined),inactive,inactive,inactive,–,inactive,inactive,inactive,inactive,inactive,inactive,inactive,–,–,–,–,inactive,inactive,inactive,inactive,–
CC(C)CC(C)(O)C#CC(C)(O)CC(C)C (centres undefined),inactive,inactive,inactive,inactive,inactive,inactive,inactive,inactive,inactive,inactive,inactive,–,–,–,–,–,inactive,inactive,–,–
CC(CCC(=O)O)(c1ccc(O)cc1)c1ccc(O)cc1,inactive,–,inactive,inactive,inactive,–,inactive,inactive,inactive,inactive,inactive,inactive,inactive,61.1 µM (active),inactive,inactive,inactive,inactive,inactive,–
COc1ccc(C(=O)CC(=O)c2ccc(C(C)(C)C)cc2)cc1,26.6 µM (active) and 65.8 µM (active),29.8 µM (active),inactive,inactive,inactive,–,inactive,inactive,inactive,inactive,–,–,–,–,–,inactive,inactive,inactive,inactive,–
Cc1[nH]c(=O)c(C#N)cc1-c1ccncc1,inactive,–,inactive,inactive,inactive,–,inactive,inactive,inactive,inactive,inactive,inactive,inactive,inactive,inactive,inactive,inactive,inactive,inactive,inactive
Cc1ccc2c(n1)Oc1ccc(C(C)C(=O)OCC(=O)N(C)C)cc1C2 (centres undefined),inactive,–,inactive,inactive,inactive,–,inactive,inactive,inactive,inactive,inactive,inactive,inactive,inactive,–,inactive,inactive,11.9 µM (active),inactive,–
c1ccc(Nc2ccccc2)cc1,inactive,–,–,inactive,inactive,–,inactive,inactive,inactive,inactive,inactive,–,–,–,–,inactive,inactive,inactive,inactive,inactive
O=C1c2cccc(O)c2C(=O)c2c(O)cccc21,inactive,–,inactive,inactive,–,–,inactive,–,inactive,inactive,inactive,–,–,–,–,inactive,inactive,inactive,inactive,inactive
CN(C)c1nc(N(C)C)nc(N(C)C)n1,inactive,–,–,inactive,inactive,inactive,inactive,inactive,inactive,inactive,inactive,–,–,–,–,–,–,–,–,–
Cc1c(OCC(F)(F)F)ccnc1CS(=O)c1nc2ccccc2[nH]1 (centres undefined),inactive,–,–,inactive,inactive,inactive,inactive,8.41 µM (active),inactive,inactive,–,–,–,–,–,inactive,inactive,4.22 µM (active) and 19.3 µM (active),inactive,inactive
CC(C)(C)NC(=O)[C@H]1CC[C@H]2[C@@H]3CC[C@H]4NC(=O)C=C[C@]4(C)[C@H]3CC[C@]12C,inactive,–,–,inactive,inactive,inactive,inactive,53.9 µM (active),inactive,inactive,inactive,inactive,inactive,inactive,inactive,inactive,inactive,inactive,inactive,–
C=C(C)C1CC=C(C)CC1 (centres undefined),inactive,–,–,inactive,inactive,–,inactive,inactive,inactive,inactive,inactive,inactive,inactive,inactive,inactive,inactive,inactive,inactive,–,–
